BAZ2B block: blocks human BAZ2B; 360,000 tested, 4.4% active; AlphaScreen BAZ2B-H3K14Ac peptide displacement; Potency, µM (highest dose often 114 µM), without a hit: top-dose activity change, negative = inhibition, usual class: inhibitors; Q9UIF8; also: % is scaled to controls: 0 for no effect and ±100 for the full control effect; nearly all actives have a fitted effect of over 60% in size
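In this displacement format the biotinylated H3(5-23) peptide acetylated at Lys14 serves as ligand at 50 nM, with BAZ2B at 50 nM in PBS pH 7.4 containing 0.01% Tween-20. Donor and acceptor beads are 10 ug/mL final.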
L3MBTL1 block: L3MBTL1 (human) inhibition; Q9Y468; AlphaScreen L3MBTL1–H3K9me1 peptide binding; Potency, µM (series often up to 57.1 µM), for inactives: at the top dose activity, negative = inhibition, most hits filed as inhibitors; 230,000 tested, 0.66% active; also: % is scaled to controls: 0 for no effect and ±100 for the full control effect; nearly all actives have a fitted effect of over 60% in size
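L3MBTL1 (50 nM) pre-complexed 30 min with biotinylated H3(1-15)K9me1 peptide (75 nM), then compounds added for 30 min at room temperature; AlphaScreen streptavidin donor/nickel chelate acceptor beads (10 ug/mL final) read after 30 min dark incubation.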
G9a block: inhibitors of human histone lysine methyltransferase G9a; 350,000 tested, 8.8% active; Q96KQ7; G9a H3K9 monomethylation, AlphaScreen, 2 h; Potency, µM (series often up to 102 µM), without a hit: at the highest dose activity, negative = inhibition, most hits filed as inhibitors; also: % is scaled to controls: 0 for no effect and ±100 for the full control effect; nearly all actives have a fitted effect of over 75% in size
Target sequence (Q96KQ7 913-1193 limits assumed): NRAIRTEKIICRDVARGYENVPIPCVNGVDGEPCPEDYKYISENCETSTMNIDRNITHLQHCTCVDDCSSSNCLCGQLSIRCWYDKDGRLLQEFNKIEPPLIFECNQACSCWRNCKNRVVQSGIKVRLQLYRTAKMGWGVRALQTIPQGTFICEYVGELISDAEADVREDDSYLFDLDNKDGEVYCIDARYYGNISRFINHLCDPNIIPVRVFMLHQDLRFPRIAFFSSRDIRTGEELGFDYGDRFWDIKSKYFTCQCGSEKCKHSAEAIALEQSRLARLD
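AlphaScreen detection with an anti-monomethyl H3K9 antibody quantified product after a 2 h room-temperature reaction containing 500 nM biotinylated H3K9 peptide, 20 µM SAM and 20 nM enzyme, which had been preincubated 15 min with compound.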
HP1b binding inh: blocks HP1-beta chromodomain binding to methylated histone tails; 390,000 tested, 0.56% active; Potency, µM (top dose mostly 114 µM), for inactives: top-dose activity change, negative = inhibition, hits mostly inhibitors; AID 540317; P83916; AlphaScreen HP1-beta / biotin-H3K9me3 peptide binding; also: nearly all actives have a fitted effect of over 70% in size
Target sequence (P83916 whole entry, looked up): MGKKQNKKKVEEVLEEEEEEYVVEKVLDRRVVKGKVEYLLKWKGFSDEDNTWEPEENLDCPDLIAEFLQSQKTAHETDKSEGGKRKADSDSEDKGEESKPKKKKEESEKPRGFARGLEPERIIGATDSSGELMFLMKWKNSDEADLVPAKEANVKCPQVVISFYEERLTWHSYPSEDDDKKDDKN
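AlphaScreen: HP1-beta (50 nM) preformed 30 min with biotin-H3(1-18)K9me3 peptide (50 nM) in PBS pH 7.4, 0.01% Tween-20. Compound added for 30 min at RT, then streptavidin donor/nickel chelate acceptor beads (10 ug/mL) for 30 min.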
Sfp PPTase inh: inhibitors of Bacillus subtilis Sfp phosphopantetheinyl transferase. 310,000 tested, 3.5% active. Potency, µM, without a hit: largest response in the series, negative = inhibition, usual class: inhibitors. AID 1490. Q9F4F7. Biochemical Sfp PPTase activity, qHTS;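 also: the enzyme is Sfp with the accession as filed and its product quenches rhodamine fluorescence; 0% = enzyme reaction without inhibitor and -100% = no enzyme wells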
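Sfp 15 nM + cpd, 15 min RT; start w/ rhodamine-CoA 5 uM, BHQ-2-YbbR 12.5 uM (final); 50 mM Hepes pH 7.6, 10 mM MgCl2, 0.01% NP-40, 0.01% BSA; read 525/598 nm at 0 and 30 min.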
JMJD2A Tudor: JMJD2A Tudor domain (human) inhibition; O75164; Potency, µM (doses to about 114 µM), inactives show top-dose activity change, negative = inhibition, actives largely listed as inhibitors; AlphaScreen JMJD2A-Tudor / H3K4me3 peptide binding; 390,000 tested, 4.4% active; also: % is scaled to controls: 0 for no effect and ±100 for the full control effect; nearly all actives have a fitted effect of over 50% in size
* = called active by the depositor; ? = inconclusive; · = no result shown; [ ] = another dose, or the depositor's remark. An excerpt weighted towards active compounds, which were near 12% of everything screened. Calls follow the shape of the dose curve; as a rule, active = well fitted curve in the direction sought with a large enough effect; inconclusive = small, poorly fitted or top-dose-only effect, or another doubt; inactive = no such curve, though single readings can be large; an effect the other way counts as inactive or inconclusive. Potency is read from the fitted curve at half-maximal effect.

SMILES	BAZ2B block	L3MBTL1 block	G9a block	HP1b binding inh	Sfp PPTase inh	JMJD2A Tudor
Cc1ccnc(NC(c2ccccc2O)c2oc(CO)cc(=O)c2O)c1 (stereo unspecified)	?	·	0.891µM*	1.0%	10µM*	-16.7%
Brc1ccccc1/C=N/Nc1ccccn1	-11.6%	2.6%	-3.8%	22.1%	16.1%	-17.9%
CC(C)CC(=O)NC(=S)Nc1ccc(S(=O)(=O)NC(C)(C)C)cc1	-3.6%	3.4%	-15.2%[59 µM]	10.4%	-1.8%	-9.0%
O=C(N/N=C/c1coc2ccccc2c1=O)c1cc(Br)c(O)c(Br)c1	-38.7%	·	50.1µM*	22.6%	5.5%	-32.6%
CC(=O)c1cc(O)c2ccccc2c1O	44.7µM*	-27.3%	3.16µM*	?	44.7µM*	56.2µM*
S=C(CN1CCCC1=S)N1CCOCC1	·	·	·	29.5%	·	-1.1%
COc1ccccc1C(CNC(=O)c1oc2ccccc2c1C)N1CCCC1 (stereo unspecified)	-26.4%	-7.1%	4.8%[12.7 µM]	-0.2%	·	-25.5%
O=C(Nc1ccc(Cl)cc1)Nc1ccc2c(c1)N1CCN=C1S2	-5.5%	-1.7%	31.6µM*	21.1%	-2.3%	-11.8%[57.1 µM]
CCS(=O)(=O)c1nc(S(=O)(=O)c2ccc(C)cc2)c(NCc2ccccn2)s1	12.3%	·	2.1%	19.4%	-11.9%	-13.1%
CCCn1cc2c(c1-c1ccc(C)cc1)c(=O)n(C)c(=O)n2C	?	-9.2%	·	22.0%	-3.8%	-22.2%
O=C(NN=C1CCN(Cc2ccccc2)CC1)c1ccccc1	-7.2%	-10.7%	34.2%[59 µM]	-17.3%	3.9%	7.94µM*
NSc1nc(N)c2nc(-c3ccccc3)c(-c3ccccc3)nc2n1	-23.6%	-20.5%	6.31µM*	1.9%	-17.1%	-30.5%
CCCN(c1ccc(C(C)C)cc1)S(=O)(=O)c1ccc2c(c1)n(C)c(=O)c(=O)n2C	·	·	4.2%[59 µM]	22.8%	·	-17.3%
COc1ccc(/C=C/C(=O)NC(=S)N2CCCCC2)cc1OC	-0.8%	·	?	25.3%	3.3%	-7.0%
O=C(NNC(=S)Nc1ccccc1)c1ccccc1[N+](=O)[O-]	-13.8%	5.2%	31.6µM*	13.3%	13.5%	-19.6%
CC(C)c1ccc(Nc2nnc(SCC(=O)Nc3ncc(S(=O)(=O)c4ccc([N+](=O)[O-])cc4)s3)s2)cc1	-20.4%	1.8%	35.5µM*	13.5%	1.6%	-13.6%
Cc1nnc(-c2cccc(Br)c2)c2cn(-c3ccccc3Cl)nc12	-13.5%	6.9%	12.9%[12.7 µM]	10.7%	56.2µM*	-35.8%
Cc1ccc(OCC(=O)Nc2ccc(N(C)C)cc2)cc1	-3.8%	-17.3%	8.91µM*	?	10.2%	?
Cc1ccc(CNCc2ccccc2)s1	-5.7%	·	-34.2%[59 µM]	51.9%	·	-5.6%
Cc1cc(O)cc(O)c1C(=O)Cc1ccccc1	-2.3%	1.4%	25.5%[59 µM]	28.2%	10.3%	-15.1%
CCc1ccc(C2C(C#N)=C(N)SC(N)=C2C#N)s1	-14.2%	-11.8%	39.8µM*	9.5%	-9.9%	-32.9%
O=C1c2ccccc2C(=O)c2cc(S(=O)(=O)Nc3cccc4cccnc34)ccc21	·	·	·	·	7.4%	?
Cc1cccc(NC(=O)CN2CCN(CC(=O)Nc3cccc(C)c3)CC2)c1	6.1%	2.9%	50.1µM*	17.0%	19.7%	-16.6%
Cc1ccc(NC(=S)c2ccc(N(C)C)cc2)cc1	-4.6%	-6.4%	-5.4%[59 µM]	37.6%	-3.1%	-14.5%[57.1 µM]
CC(=O)CCc1ccc(OCCCCn2cncn2)cc1	-8.0%	4.3%	?	70.0%	-5.7%	-7.0%
CCN(CC)CCCNC(=O)c1nn(C)c2c1CSc1ccccc1-2	3.2%	·	-47.3%[59 µM]	39.8%	·	1.7%
